Rows were chosen to be rich in hits. Some 19% of all compounds tested hit in one or more screens of this group.
DT40 TDP1 no CPT = qHTS for Inhibitors of human tyrosyl-DNA phosphodiesterase 1 (TDP1): qHTS in cells in absence of CPT; DT40 Tdp1-/- hTDP1 cells, no CPT, ATP luminescence, 48 h; Potency, µM (series often up to 46.2 µM), usual class: inhibitors; 15% of 420,000 active; AID 686978, 2013; note: nearly all actives have a fitted effect of over 55% in size
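Readout: luminescence from CellTiter-Glo after 30 min in the dark at RT. Cells: DT40 Tdp1-/- with stable hTDP1, 400/well. Exposure: compounds alone, ≥48 hr, 37 °C.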
HepG2 tox = counter-screen for TGF-b inhibitors: cytotoxicity in HepG2 cells. HepG2 CAGA-GFP viability, ATP luminescence, 18 h. 0.76% of 410,000 active. Potency, µM (series often up to 46.1 µM), actives largely listed as cytotoxic. AID 588856
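HepG2 CAGA-GFP cells (1000/well, DMEM with 1% FBS) received compound, then TGF-beta at 500 pg/mL final, and were incubated 18 hours at 37 degrees C. Viability was read by CellTiter-Glo luminescence. Media-only wells were set as complete cell-killing and DMSO as no toxicity.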
TDP1 inh = TDP1 (human) enzyme inhibition. recombinant TDP1, AlphaScreen DNA substrate cleavage. Potency, µM (highest dose often 130 µM), usual class: inhibitors. 0.28% of 350,000 active; note: nearly all actives have a fitted effect of over 40% in size
Target sequence (Q9NUW8 whole entry, looked up): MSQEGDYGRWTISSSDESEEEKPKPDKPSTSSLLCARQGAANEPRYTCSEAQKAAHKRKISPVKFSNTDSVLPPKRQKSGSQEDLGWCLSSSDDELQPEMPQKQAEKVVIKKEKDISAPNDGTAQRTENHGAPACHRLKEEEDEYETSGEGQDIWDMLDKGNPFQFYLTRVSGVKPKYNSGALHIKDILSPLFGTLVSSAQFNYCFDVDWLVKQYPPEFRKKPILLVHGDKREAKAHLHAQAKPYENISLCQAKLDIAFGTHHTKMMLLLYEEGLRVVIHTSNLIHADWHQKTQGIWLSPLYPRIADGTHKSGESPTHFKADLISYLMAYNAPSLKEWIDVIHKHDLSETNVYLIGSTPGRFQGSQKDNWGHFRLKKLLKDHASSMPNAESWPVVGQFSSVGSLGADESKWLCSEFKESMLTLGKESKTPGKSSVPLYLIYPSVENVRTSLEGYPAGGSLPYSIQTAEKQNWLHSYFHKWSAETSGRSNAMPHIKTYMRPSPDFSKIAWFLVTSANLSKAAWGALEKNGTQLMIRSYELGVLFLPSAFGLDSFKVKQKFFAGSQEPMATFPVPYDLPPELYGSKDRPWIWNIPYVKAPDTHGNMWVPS
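Signal: AlphaScreen proximity between streptavidin donor and anti-FITC acceptor beads on intact substrate. Reaction: Tdp1 1 nM, substrate 15 nM final, 5 min RT after 15 min compound preincubation.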
DT40 TDP1 CPT = DT40-hTDP1 cell growth loss with CPT | chicken DT40 Tdp1-/-;hTDP1 cells + 20 nM CPT, ATP luminescence, 48 h | Potency, µM (titrated, usually from 46.2 µM), most hits filed as inhibitors | 12% of 420,000 active; note: nearly all actives have a fitted effect of over 55% in size
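Chicken DT40 Tdp1-/- cells stably complemented with human TDP1 were seeded at 400 cells/well in medium containing 20 nM camptothecin, exposed to pin-transferred compounds, and grown at 37 °C for at least 48 hr. Viability was read as ATP luminescence.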
IL1B secr inh = inhibitors of inflammasome signaling (IL-1 beta secretion) | THP-1 LPS/ATP IL-1B secretion, AlphaLISA, 16 h; stronger effect = lower value | 4.7% of 360,000 active | activity change, % at 57.5 µM; in the data active = activity change below about -50%; inconclusive = mostly about -30% to -49%
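THP-1 cells pretreated 1 hr with compounds (up to 57.5 uM final), then stimulated with LPS (250 ng/mL final) plus ATP (1.25 mM final); secreted IL-1B measured by AlphaLISA after 16 hr, decreased signal indicating inhibition.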
TGFb inhibitor = blocks TGF-b signaling; AID 588855; HepG2 CAGA-GFP TGF-b/SMAD3 reporter, GFP fluorescence, 18 h; TGF-beta stimulated, 500 pg/mL final; Potency, µM (titrated, usually from 46.1 µM), actives largely listed as inhibitors; 1.2% of 410,000 active; note: nearly all actives have a fitted effect of over 65% in size
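HEPG2 CAGA-GFP reporter cells (1000/well, DMEM with 1% FBS) received compounds, then recombinant TGF-beta at 500 pg/mL final for 18 hours at 37 degrees C. Per-cell GFP summed per well was normalised to unstimulated and stimulated DMSO controls before curve fitting.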
Numbers stand for hits; ! = a repeat was not active; [ ] = another dose, or the depositor's remark. Unless noted, calls come from the whole dose curve; as a rule, active = well fitted curve in the direction sought with a large enough effect; inconclusive = small, poorly fitted or top-dose-only effect, or another doubt; inactive = no such curve, though single readings can be large; an effect the other way counts as inactive or inconclusive.

CC(C)(Oc1ccc(Cl)cc1)C(=O)NNC(=O)c1ccc(Br)o1 was read as DT40 TDP1 no CPT inactive, HepG2 tox inactive, TDP1 inh inactive, DT40 TDP1 CPT inactive, IL1B secr inh inactive and TGFb inhibitor inactive.
For CCCCN(C=O)c1c(CC)nc2c(OCc3cc(Cl)cc(Cl)c3)cccn12 the results were DT40 TDP1 no CPT inconclusive, HepG2 tox inactive, DT40 TDP1 CPT inconclusive, IL1B secr inh inactive and TGFb inhibitor inconclusive.
`O=C(Nc1nnc(-c2ccc(F)cc2)s1)Nc1ccccc1F` gave DT40 TDP1 no CPT inactive, HepG2 tox inactive, TDP1 inh inactive, DT40 TDP1 CPT inactive, IL1B secr inh inactive and TGFb inhibitor inactive.
For COc1ccc(S(=O)(=O)N2CCC(C(=O)Nc3cc(C(F)(F)F)ccc3Cl)CC2)cc1 the results were DT40 TDP1 no CPT 16.4µM, HepG2 tox inactive, DT40 TDP1 CPT inconclusive and TGFb inhibitor inconclusive.
For Cc1ccc(-n2c(=O)c3c(C)c(C)sc3n(CC(=O)c3ccc(Cl)cc3)c2=O)cc1C the results were DT40 TDP1 no CPT inactive, HepG2 tox inactive, TDP1 inh inactive, DT40 TDP1 CPT inactive and TGFb inhibitor inactive.
`CN(Cc1ccc(-n2cccn2)cc1)C(=O)c1cnn2c1NC(c1ccco1)CC2C(F)(F)F` (stereo unspecified) gave DT40 TDP1 no CPT 16.4µM, HepG2 tox inactive, TDP1 inh inactive, DT40 TDP1 CPT 23.1µM, IL1B secr inh -54.2 and TGFb inhibitor inconclusive.
`CC1CCN(Cc2nc(Cl)c3c4c(sc3n2)CCC4)CC1` gave DT40 TDP1 no CPT 13µM, HepG2 tox inactive, TDP1 inh inactive, DT40 TDP1 CPT 18µM, IL1B secr inh -96 and TGFb inhibitor inactive.
Screening CCN1CC(C)C(O)(c2ccccc2)CC1C (stereo unspecified) returned DT40 TDP1 no CPT inactive, HepG2 tox inactive, TDP1 inh inactive, DT40 TDP1 CPT inconclusive, IL1B secr inh inactive and TGFb inhibitor inactive.
For CCCCCCCCC(=O)NNC(=O)c1c(O)c2ccccc2n(CCC)c1=O the results were DT40 TDP1 no CPT inconclusive, HepG2 tox inactive, TDP1 inh inactive, DT40 TDP1 CPT 23µM, IL1B secr inh inactive and TGFb inhibitor inactive.
For Cc1ccc(Cl)cc1-c1cc(C(=O)NCc2ccc(C(F)(F)F)cc2)[nH]n1 the results were DT40 TDP1 no CPT 16µM, HepG2 tox inactive, DT40 TDP1 CPT 21µM, IL1B secr inh inactive and TGFb inhibitor inconclusive.
For O=C(N/N=C/C=C/c1ccccc1[N+](=O)[O-])c1ccncc1 the results were DT40 TDP1 no CPT inconclusive, HepG2 tox inactive, TDP1 inh inactive, DT40 TDP1 CPT inconclusive, IL1B secr inh inactive and TGFb inhibitor inactive.
For CC(=O)O[C@@H]1[C@H](OC(=O)CC(C)C)c2c(ccc3ccc(=O)oc23)OC1(C)C the results were DT40 TDP1 no CPT inconclusive, HepG2 tox inactive, TDP1 inh inactive, DT40 TDP1 CPT 25.9µM, IL1B secr inh inactive and TGFb inhibitor inactive.
Screening O=C(OCC#CCSc1nnc(-c2ccccc2F)o1)c1ccc(F)cc1 returned TDP1 inh inactive.
Screening COc1ccc(C(C)C)cc1-c1cncc(NC(C)=O)n1 returned DT40 TDP1 no CPT inconclusive, HepG2 tox inactive, DT40 TDP1 CPT inactive, IL1B secr inh -96 and TGFb inhibitor inactive.
COC(C)(C)[C@@H](O)COc1c2ccoc2cc2oc(=O)ccc12 was read as DT40 TDP1 no CPT inactive, HepG2 tox inactive, TDP1 inh inactive, DT40 TDP1 CPT inactive, IL1B secr inh inactive and TGFb inhibitor inactive.
For C[C@H]1CN([C@@H](C)CO)S(=O)(=O)c2ccc(C#Cc3ccccn3)cc2O[C@@H]1CN(C)C(=O)C1CC1 the results were DT40 TDP1 no CPT 16.4µM, HepG2 tox inactive, DT40 TDP1 CPT inconclusive, IL1B secr inh inactive and TGFb inhibitor inactive.
Screening COCCN(C(=S)Nc1cc(C)cc(C)c1)C(C)c1ccco1 (stereo unspecified) returned DT40 TDP1 no CPT 26µM, HepG2 tox inactive, TDP1 inh inactive, DT40 TDP1 CPT inconclusive, IL1B secr inh inactive and TGFb inhibitor inactive.
Cc1ccc(C(=O)NCCCNC(=O)c2ccccc2C)cn1 was read as DT40 TDP1 no CPT inactive, HepG2 tox inactive, TDP1 inh inactive, DT40 TDP1 CPT inactive, IL1B secr inh inactive and TGFb inhibitor inactive.
`S=C(Nc1ccccc1Cl)N1CCC(c2ccccc2)C1` (stereo unspecified) gave DT40 TDP1 no CPT inactive, HepG2 tox inactive, TDP1 inh inactive, DT40 TDP1 CPT inactive, IL1B secr inh inactive and TGFb inhibitor inactive.
Screening O=C(COC(=O)COc1ccccc1)NCc1ccc2c(c1)OCO2 returned DT40 TDP1 no CPT inactive, HepG2 tox inactive, TDP1 inh inactive, DT40 TDP1 CPT inactive, IL1B secr inh inactive and TGFb inhibitor inactive.
COc1cc(OC)c(NC(=O)c2c(C)oc3ncn(C)c(=O)c23)cc1Cl was read as DT40 TDP1 no CPT inactive, HepG2 tox inactive, TDP1 inh inactive, DT40 TDP1 CPT inactive and TGFb inhibitor inactive.
For COc1ccc(NC(=O)N(C)C[C@@H]2Oc3cc(Br)ccc3S(=O)(=O)N([C@H](C)CO)C[C@H]2C)cc1 the results were DT40 TDP1 no CPT inactive, HepG2 tox inactive, DT40 TDP1 CPT inactive, IL1B secr inh inactive and TGFb inhibitor inactive.
For CC1=C(C(=O)Nc2cccc(Cl)c2)C2(CCCCCC2)OC1=O the results were DT40 TDP1 no CPT inconclusive, HepG2 tox inactive, TDP1 inh inactive, DT40 TDP1 CPT inconclusive and TGFb inhibitor inactive.
`CC1CN(c2nc3ccccn3c(=O)c2/C=C(\C#N)C(N)=O)CC(C)O1` (stereo unspecified) gave DT40 TDP1 no CPT inactive, HepG2 tox inactive, TDP1 inh inactive, DT40 TDP1 CPT inactive, IL1B secr inh -65 and TGFb inhibitor inactive.
CN(C)/[N+]([O-])=N/Oc1cc(O/[N+]([O-])=N/N2CCCC2CO)c([N+](=O)[O-])cc1[N+](=O)[O-] (stereo unspecified) was read as HepG2 tox inactive, TDP1 inh inactive and TGFb inhibitor inactive.
Screening CCOc1ccc(S(=O)(=O)N(CC)CC(=O)NC2CCS(=O)(=O)C2)cc1 (stereo unspecified) returned DT40 TDP1 no CPT inactive, HepG2 tox inactive, TDP1 inh inactive, DT40 TDP1 CPT inactive, IL1B secr inh inactive and TGFb inhibitor inactive.
For CS(=O)(=O)N1CCC2(CC1)CN(C(=O)Nc1ccccc1)C2 the results were DT40 TDP1 no CPT inactive and DT40 TDP1 CPT inactive.
Cc1ccc(C)c(NC(=O)CN(C)C(=O)c2oc3c(Cl)cccc3c2C)c1 was read as DT40 TDP1 no CPT inconclusive, HepG2 tox inactive, TDP1 inh inactive[0.505 µM], DT40 TDP1 CPT inconclusive, IL1B secr inh inactive and TGFb inhibitor inactive.
COP1(=O)CC(O)C(O)C(COCc2ccccc2)O1 (stereo unspecified) was read as HepG2 tox inactive, TDP1 inh inactive and TGFb inhibitor inactive.
`O=C1C(=Cc2cccc(O)c2O)SC(=S)N1CCCN1CCOCC1` gave DT40 TDP1 no CPT 15µM, HepG2 tox inactive, DT40 TDP1 CPT 13µM, IL1B secr inh inactive and TGFb inhibitor inactive.

Source: PubChem BioAssay
